L major viab – inhibitors of Leishmania major promastigote growth | Leishmania major promastigotes, resazurin fluorescence viability | inhibition, % at 10 µM | 9% of 200,000 active; in the data active = inhibition above about 50%;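 also: promastigotes grown with compound for 44 hours at 28 °C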
CHOP inh – CHOP inhibition in unfolded protein response; CHO-K1 CHOP-promoter luciferase, tunicamycin-induced, 15-18 h; inhibition, % at 10 µM; 3.8% of 220,000 active; AID 2732;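 active = compounds that reduced the stress-induced luciferase reporter signal by more than about 70% of percent inhibition, limit read from the data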;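 also: 0% = tunicamycin plus vehicle and 100% = wells without tunicamycin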
Arbovirus anti – arbovirus infection inhibition | arbovirus infection cell-based antiviral screen | inhibition, % at 10 µM | 0.37% of 200,000 active | AID 1251; in the data active = inhibition above about 30%
WT yeast gro inh – growth inhibition of WT yeast, mitochondrial fusion screen; AID 1362; inhibition, % at 10 µM; mitochondrial fusion phenotypic screen, WT strain; 2.1% of 190,000 active; in the data active = inhibition above about 58%; tested in S. cerevisiae
Numbers without * were called inactive; / = no result given. Most compounds without a hit are left out; they make up all but 12% or so of the library.

SMILES	L major viab	CHOP inh	Arbovirus anti	WT yeast gro inh
CCCCN(C)C1CCN(C(=S)Nc2cccc(SC)c2)CC1	90*	5	-5	9
COc1ccc(C(=O)NC2CC(C)(C)Cc3occc32)cc1 (centres undefined)	-2	1	3	6
COc1ccc(C2CC(c3cccc(C)c3)n3nc(N)nc3N2)cc1 (centres undefined)	86*	17	-7	8
Nc1c(Cl)ncnc1N/N=C/c1ccc2ccccc2n1	100*	65	-25	42
CCn1c2ccccc2c2c3ncc4cccn4c3ccc21	/	-16	/	/
CCN(CC)S(=O)(=O)c1ccc(Cl)c(C(=O)Nc2cc(C)nn2-c2ccccc2)c1	65*	0	4	5
COc1cccc(-c2cc3nc4c(c(NCC(C)(C)CN(C)C)n3n2)CCCC4)c1	77*	-26	-30	33
O=S(=O)(NCC(c1cccnc1)N1CCN(c2ccc(F)cc2)CC1)c1ccccc1 (centres undefined)	92*	/	/	/
O=C(Nc1ccc2oc(Cc3ccc(Cl)cc3)nc2c1)c1cccnc1	14	/	3	-3
O=c1oc2ccccc2cc1-c1nc2c(s1)CCCC2	3	96*	1	8
COc1ccc(NC(=O)N2CCCCC2c2cccnc2)cc1 (centres undefined)	85*	3	-3	-10
Cc1cc(C)nc(-n2nc(C)cc2Nc2ccccc2)n1	52*	-37	-13	72*
CCOc1ccccc1Oc1c(C)oc2c(CN3CCN(C)CC3)c(O)ccc2c1=O	75*	0	1	47
O=C1/C(=C/c2cccc(Br)c2)SC(=S)N1/N=C/c1cc([N+](=O)[O-])ccc1O	/	13	/	/
Cc1ccc(-c2cc(-c3n[nH]c(=S)n3C)c3ccccc3n2)cc1	5	42	4	70*
CC(C)(C)n1nnnc1C(c1ccncc1)N1CCCCCC1 (centres undefined)	-3	3	2	14
Nc1c2c(nc3ccn(-c4ccccc4)c(=O)c13)CCCCC2	42	-14	8	10
COc1cc(CC(=O)O)ccc1OCc1ccccc1	/	9	/	/
CCOC(=O)c1cc(-c2c(Cl)cccc2Cl)no1	/	2	/	/
Cc1cccc(CSc2nnc3c(n2)[nH]c2ccccc23)c1	/	14	/	/
CC1=NN(c2ccccc2)C(=O)/C1=C/N(C)C	/	3	/	/
CCOc1ccc(NC(=O)c2ccc(NC(=O)Cc3n[nH]c(=O)c4ccccc34)cc2)cc1	/	-1	/	/
O=C(O)C(Cc1ccccc1)N1C(=O)/C(=C/c2ccccc2)SC1=S (centres undefined)	-4	4	2	-21
O=C(Nc1cnccn1)Nc1ccc(Cl)cc1Cl	0	78*	-24	0
CC(=O)OC[C@H]1O[C@@H](n2ncc(=O)[nH]c2=O)[C@H](OC(C)=O)[C@@H]1OC(C)=O	1	16	60*	4
SMILES	L major viab	CHOP inh	Arbovirus anti	WT yeast gro inh
C=CCN(CC=C)C(=S)NC(=O)c1ccc(-c2ccccc2)cc1	7	-11	-15	66*
CCCc1ccc(C2C3=C(CC(C)(C)CC3=O)NC3=C2C(=O)c2ccccc23)cc1 (centres undefined)	88*	22	-22	13
CCOC(=O)c1cc(-c2ccc(/C=N\n3cnnc3)o2)ccc1Cl	7	27	3	24
O=C(NCC1CCCO1)c1cc([N+](=O)[O-])ccc1Cl (centres undefined)	0	30	-6	-7
O=c1cc(N2CCOCC2)cnn1-c1ccccc1	-10	9	1	-2
Cc1ccccc1Cn1cc(NC(=O)CSc2nc3c(c(C(F)(F)F)n2)CCc2ccccc2-3)cn1	7	6	0	10
Cc1ccc(Nc2ncccc2C(=O)NCc2cccs2)c(C)c1	96*	-27	-24	67*
Cc1ccc(S(=O)(=O)N2CCC(C(=O)N/N=C/c3ccncc3)CC2)cc1	-1	4	-11	-11
Clc1ccc(C2=C3CCCCn4c(-c5ccccc5)c[n+](c43)C2)cc1	100*	15	-20	1
CCCCn1c(NCc2ccccc2NS(=O)(=O)c2ccc(C)cc2)nc2ccccc21	42	12	-6	-2
CCC(=O)NC1(C(F)(F)F)C(=O)Nc2c1c(=O)[nH]c(=O)n2CC(C)C (centres undefined)	/	16	/	/
COc1ccc(-n2c(=O)/c(=C\c3cccs3)s/c2=C(/C#N)C(=O)N2CCN(C)CC2)cc1	1	90*	3	-5
O=C(c1cccc2ccccc12)N1CCC(N2CCN(c3ccccc3)CC2)CC1	95*	11	8	-15
Clc1ccc(Cl)c(OCCN2CCOCC2)c1	22	42	-2	-16
Cc1ccc(C(=O)Nc2ccnc(-c3ccncc3)n2)cc1	12	3	0	-7
O=C(NC1CCCc2ccccc21)c1cccc(S(=O)(=O)N2CCOCC2)c1 (centres undefined)	-1	12	5	-3
Cc1cc(OCCCCn2ccnc2)cc(C)c1Cl	99*	22	-21	76*
CCC(=O)N1CCN(c2ccc(NC(=S)NC(=O)COc3ccccc3)cc2)CC1	-4	25	1	16
CN(C)c1ccc(/C=C/c2cc[n+](C)cc2)cc1	99*	22	1	-2
COc1ccccc1N/C(=N/S(=O)(=O)c1ccc(C)cc1)c1ccc(Cl)cc1	100*	30	1	22
O=C(O)c1ccc(-c2nc(-c3ccc(Cl)c(Cl)c3)cs2)cc1	-5	10	23	75*
CCCCC(=O)N(Cc1nc2sc(C)c(C)c2c(=O)[nH]1)C1CCCC1	2	24	-4	5
Cc1ccc(NC(=O)Cc2ccc(F)cc2)cc1	12	13	4	6
NC(=O)c1cc(Br)cc(C2CCCCC2)c1O	/	19	/	/
CC(C)CNC(=O)c1ccc(COc2ccc(Cl)cc2Cl)o1	18	22	-12	5
SMILES	L major viab	CHOP inh	Arbovirus anti	WT yeast gro inh
O=C(COC(=O)c1ccccc1[N+](=O)[O-])Nc1cc(S(=O)(=O)N2CCOCC2)ccc1N1CCCC1	-1	2	7	-3
CCN(CC)c1nc(C)c2c(c1C#N)CC(C)(C)OC2	0	74*	-1	9
CCOC(=O)CSC1=C(C#N)C(c2ccc3c(c2)OCO3)CC(=O)N1 (centres undefined)	73*	-1	-18	5
COc1ccc(Nc2ncnc3ccccc23)cc1	12	4	1	7
C/C(=N\Nc1cc(-c2ccccc2)nc(-c2ccccc2)n1)c1ccc(O)c(C)c1	13	-9	-35	92*
O=C(CSc1nc2cc3ccccc3cc2[nH]1)Nc1ccc(F)cc1	-6	81*	7	2
Cc1ccc(Oc2ccc(Cl)cc2NC(=O)c2ccc(F)cc2F)cc1	58*	38	-15	13
